Source: PubChem
D1 antag: blocks dopamine activation of the human D1 receptor. actives 3.2% (n = 360,000). AID 504652. P21728. HEK293 TREx D1 cells, calcium flux, dopamine EC80; stronger effect = lower value. activity change, negative = inhibition, % at 10 µM; in the data active = activity change below about -30%
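Using tetracycline-induced force-coupled D1 Hek293 cells and a calcium dye, signals were followed for 180 s after compound, then for 180 s after EC80 dopamine, to detect inhibitors.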
D1 agonist: human D1 receptor agonism; HEK293 T-REx D1 cells, calcium flux, agonist mode; P21728; activation, % at 2 µM; actives 1% (n = 360,000)
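Inducible HEK293 T-REx D1 cells, force-coupled to calcium signalling, were plated at 4000 cells/well with tetracycline and held overnight at 30 C. After no-wash calcium dye loading, compound-evoked calcium rise over 180 s flagged agonists.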
TRHR PAM: allosteric enhancers of human TRH receptor. P34981. TRHR cells, fluo-8 calcium fluorescence, EC20 TRH enhancement. enhancement, % at 2 µM. actives 0.66% (n = 360,000); in the data active = enhancement above about 30%
Target sequence (P34981 whole entry, looked up): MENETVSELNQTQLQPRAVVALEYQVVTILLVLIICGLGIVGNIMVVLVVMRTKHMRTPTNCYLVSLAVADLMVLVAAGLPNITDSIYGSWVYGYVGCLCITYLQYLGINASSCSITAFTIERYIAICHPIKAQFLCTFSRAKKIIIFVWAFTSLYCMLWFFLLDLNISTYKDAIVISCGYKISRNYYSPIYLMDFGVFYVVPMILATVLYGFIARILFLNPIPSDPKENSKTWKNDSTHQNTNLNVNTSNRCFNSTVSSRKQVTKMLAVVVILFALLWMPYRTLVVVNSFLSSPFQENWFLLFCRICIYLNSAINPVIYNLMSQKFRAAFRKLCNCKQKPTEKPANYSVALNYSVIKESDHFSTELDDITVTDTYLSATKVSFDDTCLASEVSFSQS
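TRHR-expressing cells loaded with fluo-8 calcium dye were read kinetically (ex 480/em 530) during compound addition, then stimulated with an EC20 of TRH (10 nM final). Enhancement of the Gq-mediated intracellular calcium response was scored.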
D1 PAM: potentiators of human D1 dopamine receptor | AID 504651 | actives 0.036% (n = 360,000) | potentiation, % at 10 µM | P21728 | HEK293 TREx D1 cells, calcium flux, dopamine EC20 potentiation; in the data active = potentiation above about 30%
TRHR agonist: TRH receptor (human) agonism; P34981; TRHR cells, calcium flux fluo-8, FDSS agonist mode; activation, % at 2 µM; actives 0.18% (n = 360,000)
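Read-out: compound-evoked intracellular calcium rise in TRHR cells, fluo-8 dye, kinetic FDSS fluorescence at 1 s/cycle following a 10-cycle baseline. Cells cultured overnight before dye loading (30 min–1.5 h, RT).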
Each line names hits and unclear results; the compound was inactive in the other large screens. In the library only some 4.7% were active in any assay of this set; here they are far more common. Cut-off read from the data, not from the text of the source, unless noted: active = activation above about 30%; inactive = the rest.

CC1(C)N([O-])C2=C(c3ccccc3C2=O)[N+](=O)C1(C)C	D1 antag -32.2
Clc1ccc(CCNc2ncnc3nc[nH]c23)cc1	D1 antag -35
Brc1ccc(-c2ccc(CNCCSc3nnnn3-c3ccccc3)o2)cc1	none
CCOC(=O)C1=C(C)N=c2s/c(=C/c3ccc(OCC(=O)O)cc3)c(=O)n2C1c1ccc(F)cc1 (configuration not stated)	none
Cn1c(=O)c2c(ncn2CC(O)CNc2ccc(Br)cc2)n(C)c1=O (configuration not stated)	D1 antag -32
Cc1ccc(Oc2ccc(S(=O)(=O)Nc3ccc(C(=O)O)cc3)cc2)cc1	D1 antag -42
COc1ccc(Nc2nc(-c3sc(C)nc3C)cs2)c(OC)c1	D1 antag -43.5
Cc1nc2ccccc2n1S(=O)(=O)c1ccc(Br)cc1	D1 antag -44
O=C(CN1C(=O)COc2ccc(S(=O)(=O)N3CCOCC3)cc21)N1CCN(c2ccc(F)cc2)CC1	none
COc1ccc(NC(=O)C(c2ccc(Cl)cc2)C(C)C)cn1 (configuration not stated)	D1 agonist 38.5
Nc1ccc(/C=C/C(=O)c2ccco2)cc1	D1 agonist 72
CN1CCC(N(C)CC(O)c2ccccc2)CC1 (configuration not stated)	none
CCN(CC)CCNC(=O)c1ccccn1	D1 antag -31.6
CCC(Sc1ncc(S(=O)(=O)c2ccc(Cl)cc2)c(=O)[nH]1)C(=O)Nc1ccc(OC)cc1 (configuration not stated)	none
CCC1C/C(=C\c2cc(OC)c(OC)cc2OC)C(=O)/C(=C/c2cc(OC)c(OC)cc2OC)C1 (configuration not stated)	none
OCCNc1c2ccccc2nc2c(F)c(F)c(F)c(F)c12	none
CC1=CC(C)(C)NC(=S)N1c1cc(C)cc(C)c1	D1 antag -51
Cc1nnc(SC(C)C(=O)Nc2ccc(S(=O)(=O)N3CCCCC3)cc2)s1 (configuration not stated)	none
COc1cc(C(=O)Nc2nc3c(s2)Cc2c(Br)ccc(OC)c2-3)cc(OC)c1OC	none
O=C(NCCN1CCCCC1)c1ccc(Cn2c(SCc3ccccc3)nc3cccnc32)cc1	none
Cc1ccc(S(=O)(=O)N(C)Cc2nc(-c3ccc(Br)cc3)no2)cc1	D1 antag -36
O=[N+]([O-])c1cccc(S(=O)(=O)N2CCCCC2)c1	none
O=C(CSc1nccn1Cc1ccc(F)cc1)Nc1ccc2c(c1)OCCO2	none
Cc1cccc(NC(=O)C(=O)c2cc(C)n(-c3ccccc3)c2C)c1C	none
CCOC(=O)CSc1nc2ccc(N)cc2s1	none
CCCN(c1ccccc1F)S(=O)(=O)c1cc(-c2cc(C)no2)ccc1OC	D1 antag -46
CC(=O)N1CCCc2cc(S(=O)(=O)N3CCC(C(=O)NCc4ccccc4Cl)CC3)ccc21	none
CCOC(=O)CSc1nnc(CNc2ccc(Cl)cc2)n1-c1ccccc1	D1 antag -52
Cc1ccc(CN2CCC(CNC(=O)c3cc4ccc5cccnc5c4[nH]3)CC2)cc1	D1 agonist 40
CNC(=O)Cn1c(=O)c2cccn2c2ccc(F)cc21	none
CCOC(=O)C1CCCN(S(=O)(=O)Cc2ccccc2)C1 (configuration not stated)	D1 antag -64.0
COC(=O)c1ccc(-n2nnc(-c3nsc(NC(=O)c4ccc(Cl)cc4)n3)c2C)cc1	D1 antag -55
COc1ccc(C2CC(=O)c3cc(-c4nc(-c5cccc([N+](=O)[O-])c5)cs4)c(=O)n(-c4ccc(C)c(C)c4)c3C2)cc1 (configuration not stated)	none
Cc1nc(-c2ccccc2)sc1CCNC(=O)C(=O)Nc1ccc2c(c1)OCO2	none
O=C(N=c1ccn(-c2nc3ccccc3nc2NS(=O)(=O)c2ccc(Cl)cc2)cc1)c1ccccc1Cl	D1 agonist 89
O=C(c1ccco1)N1N=C(c2ccc(Br)cc2)CC1(O)C(F)(F)F (configuration not stated)	D1 antag -46
COC(=O)C1=C(C)N(Cc2ccccc2)C(=S)N[C@H]1CCc1ccccc1	none
Cc1ccc(NC(=O)CCCOc2ccccc2)cc1S(=O)(=O)N1CCOCC1	D1 antag -53
O=C(CSc1ccc(S(=O)(=O)N2CCOCC2)cn1)Nc1ccc(F)c(F)c1	D1 antag -57
Cc1ccccc1NC(=O)COC(=O)c1ccc(CSc2ccc(Cl)cc2)cc1	D1 agonist 178.7
COCCNC(=O)c1c(NC(=O)c2cc(=O)c3cc(Cl)ccc3o2)sc2c1CCCC2	none
CC(=O)Nc1ccc(Nc2cc(C)nc3c(-c4ccccc4)c(C)nn23)cc1	D1 antag -30
CN1CCc2c(sc(NC(=O)c3cc4cc([N+](=O)[O-])ccc4s3)c2C(N)=O)C1	none
CCC(CO)N=CC1=C(O)CC(c2ccccc2)CC1=O (configuration not stated)	TRHR PAM 32
CCOc1cc(C)c(S(=O)(=O)Nc2ccc3cn[nH]c3c2)cc1C	D1 agonist 33
CCOC(=O)Cc1csc(NC(=S)NC(=O)c2ccccc2)n1	none
CN(c1ccc(OCC(=O)OCC(=O)Nc2ccccc2)cc1)S(=O)(=O)c1cccs1	D1 antag -47
CCc1ccccc1N(CC(=O)OC)S(C)(=O)=O	none
Cc1onc(-c2ccccc2Cl)c1C(=O)Nc1ccc(N2CCOCC2)cc1	D1 antag -46.2
O=C(Nc1ccc2ccccc2n1)c1ccc(Cl)cc1	none
COC(=O)CN1C(=O)CSc2ccc(S(=O)(=O)Nc3cccc(Cl)c3C)cc21	none
Cc1ccc(-c2nc(N)sc2CC(=O)OCC(=O)NCC2CCCO2)cc1 (configuration not stated)	D1 antag -41.9
Cc1cc(N2CCOCC2)nc(SCC(=O)c2ccccc2)n1	none
CC(=O)c1c(C)[nH]c(C(=O)OCC(=O)c2c[nH]c3ccccc23)c1C	D1 antag -31
CC(C1CC2CCC1C2)n1c(COc2ccccc2F)nnc1SCC(N)=O (configuration not stated)	D1 agonist 89.1
O=C(CNC(=O)c1ccc2cc[nH]c2c1)OC(C(=O)Nc1cc(C(F)(F)F)ccc1Cl)c1ccccc1 (configuration not stated)	none
COc1ccccc1N1CCN(C(CNC(=O)C(=O)NCCc2ccccc2)c2cccnc2)CC1 (configuration not stated)	none
O=C(Cc1ccc(Cl)cc1)Nc1ccc(S(=O)(=O)N2CCOCC2)cc1	D1 agonist 34
COc1ccc(C2=C(N3CCN(c4cccc(C)c4)C(C)C3)c3ccccc3C2=O)cc1 (configuration not stated)	none
Cc1ccc(/C=C2\SC(N3CCCC3)=NC2=O)cc1	none
Cc1cccc(NC(=O)c2nc[nH]c2C(=O)N[C@@H](C)C(=O)OCc2ccccc2)c1	D1 antag -33
CCOc1cccc(C2CC(=O)Nc3cc4c(cc32)OCCO4)c1 (configuration not stated)	D1 antag -32, D1 agonist 45
Cc1cc(C)c2c(=O)n(CC(=O)NC3CCCC3)sc2n1	none
